Shown are actives, neighbours in structure and some others; about 21% of the full set was active somewhere.
CYP2C19 inh: human CYP2C19 inhibition | inhibition, % at 5 µM | actives 21% (n = 96,000) | CYP2C19 Supersomes, luciferin-H EGE luminescence, 30 min | AID 778 | P33261;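 active = CYP2C19 inhibition above a set limit at 5 µM in the primary screen, cut at about 50% in these data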;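 note: plate controls were negative control wells for no effect and 2.5 mM tranylcypromine positive control for full effect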
MRP-1 activ: MRP-1 activation; actives 0.61% (n = 140,000); H69AR cells + doxorubicin, viability rescue, CellTiter-Glo; AID 799; viability increase, % at 10 µM;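 active = viability gain under doxorubicin at or above a set limit, the compound median plus 3 SD, cut at about 4.7% in these data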;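 note: MRP-1 overexpressing cells given doxorubicin 25 µM after compound pretreatment; 18-22 h compound pretreatment then 72 h with doxorubicin before readout; 0% = doxorubicin-only wells and 100% = vehicle-treated cells without doxorubicin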
CYP2C19 act: increases human CYP2C19 enzyme activity; 96,000 tested, under 10 active; recombinant CYP2C19, luciferin-H EGE luminescence; stronger effect = higher value; 0 = fully inhibited enzyme, 1 = untreated enzyme; AID 1025; activation factor at 5 µM; P33261;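 active = activation factor of at least 2 at 5 µM in the primary screen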;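 note: 0 = wells with 2.5 mM tranylcypromine and 1 = vehicle-only wells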
MRP reversal: compounds reversing MRP-mediated drug resistance. H69AR cells + 2 uM doxorubicin, CellTiter-Glo, 72 h. differential viability (reversal), % at 10 µM. actives 0.04% (n = 85,000);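 active = viability drop by adding the cancer drug above about 55%, with treated viability meeting a 40% cutoff, limit read from the data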;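 note: viability without doxorubicin minus viability with 2 µM doxorubicin for each compound; larger differential means the compound sensitizes cells more to doxorubicin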
CYP2C9 inhib: inhibitors of human CYP2C9 | P11712 | CYP2C9 Supersomes, luciferin-H conversion, luminescence | inhibition, % at 5 µM | actives 20% (n = 96,000);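 active = blocking of liver enzyme CYP2C9 beyond about 50% at 5 µM, limit read from the data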
Target sequence (P11712 whole entry, looked up): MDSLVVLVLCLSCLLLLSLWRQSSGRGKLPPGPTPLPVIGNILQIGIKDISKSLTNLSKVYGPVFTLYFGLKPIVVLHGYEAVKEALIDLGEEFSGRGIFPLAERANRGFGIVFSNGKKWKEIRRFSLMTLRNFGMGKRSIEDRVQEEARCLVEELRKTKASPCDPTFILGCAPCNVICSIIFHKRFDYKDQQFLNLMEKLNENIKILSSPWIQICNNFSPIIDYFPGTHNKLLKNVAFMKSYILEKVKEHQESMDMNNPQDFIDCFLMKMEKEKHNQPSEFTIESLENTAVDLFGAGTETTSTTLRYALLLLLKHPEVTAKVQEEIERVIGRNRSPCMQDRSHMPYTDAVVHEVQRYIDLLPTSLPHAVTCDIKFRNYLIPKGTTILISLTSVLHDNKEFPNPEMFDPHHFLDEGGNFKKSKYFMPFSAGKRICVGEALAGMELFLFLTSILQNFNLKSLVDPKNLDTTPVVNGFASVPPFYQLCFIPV
CYP2C9 act: CYP2C9 (human) activation; P11712; activation factor at 5 µM; recombinant CYP2C9, luciferin-H conversion, luminescence; stronger effect = higher value; factor 1 = untreated enzyme, 0 = blocked; actives 1.4% (n = 96,000); AID 1024;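 active = activation factor of 2 or more for CYP2C9 at a 5 µM dose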;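 note: 0 = sulfaphenazole-blocked wells and 1 = vehicle-only wells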
Numbers without * were called inactive; · = not tested or not shown.

SMILES	CYP2C19 inh	MRP-1 activ	CYP2C19 act	MRP reversal	CYP2C9 inhib	CYP2C9 act
CCOc1ccc2[nH]c(=O)c(CN(Cc3cccs3)C(CC)c3nnnn3C(C)(C)CC)cc2c1 (centres undefined)	63*	-4	0.4	-20	87*	0.1
Cc1ccc(S(=O)(=O)Cc2ccc(C(=O)N3CCc4ccccc4C3)o2)cc1	92*	-1	0.1	1	56*	0.4
C=CCn1c(SC(C)CC)nc(O)cc1=O (centres undefined)	98*	0	0	12	26	0.7
CCN(C(=O)c1coc(=O)c(Br)c1)c1ccc2c(c1)OCO2	59*	-7	0.4	0	62*	0.4
Cc1cccc(NC(=O)Cn2c(=O)oc3ccccc32)c1	58*	-3	0.4	·	6	0.9
Cc1cc2ccccc2n1CCNC(=O)Cc1ccccc1	96*	-2	0	10	81*	0.2
O=C(COC(=O)CCc1ccccc1)Nc1ncc(Cl)cc1Cl	54*	-1	0.5	·	21	0.8
CC(C)(C)NC(=O)Cn1cc(C#N)c2cc(Br)ccc21	88*	-2	0.1	14	21	0.8
COc1cc(-c2nc(-c3ccccc3)c(-c3cccs3)[nH]2)cc(OC)c1O	61*	-2	0.4	-2	82*	0.2
Cc1ccc(S(=O)(=O)N2CCN(C(=O)c3cc(=O)[nH]c4ccccc34)CC2)c(C)c1	8	-4	0.9	-33	10	0.9
O=C(OCC(=O)N1CCN(C(=O)c2ccco2)CC1)c1ccccc1C(=O)c1ccccc1	14	-2	0.9	3	18	0.8
COCCNC(=O)c1ccccc1NC(=O)c1ccccc1N(C)S(=O)(=O)c1ccccc1	100*	-4	0	·	93*	0.1
COC(=O)c1cc2ccsc2n1Cc1cc(=O)n2ccccc2n1	53*	-1	0.5	3	92*	0.1
CC(CN1CCOCC1)OC(=O)c1ccccc1Br (centres undefined)	76*	-1	0.2	1	-6	1.1
COc1ccc(C(=O)CSc2nnc(CNc3ccc(C)cc3C)n2Cc2ccco2)cc1	88*	-2	0.1	-6	57*	0.4
COc1ccc(OC)c(CNC(=O)CCN2C(=O)COc3ccccc32)c1	70*	-4	0.3	1	-34	1.3
CCc1cccc(NC(=O)Cc2ccc(OC)c(OC)c2)c1	·	-1	·	·	·	·
COc1ccc2nc(NCCCNC(=O)c3cc(OC)c(OC)c(OC)c3)c(C#N)cc2c1	26	-4	0.7	-6	24	0.8
C=CCc1cccc(/C=N/NC(=O)CCC(=O)Nc2ccc(C)cc2)c1O	·	4	·	·	·	·
COC(CN(C(=O)CCl)C(C(=O)NC1CCCCC1)c1ccc(Cl)cc1)OC (centres undefined)	·	-6	·	·	·	·
Cc1ccc(-c2nnc(CSc3nnc(COc4ccccc4)n3-c3ccc(C)cc3)o2)cc1	36	-3	0.6	-43	71*	0.3
COc1ccccc1NS(=O)(=O)c1ccc(Br)s1	92*	0	0.1	·	6	0.9
O=S(=O)(NC12CC3CC(CC(C3)C1)C2)c1ccc(F)cc1	88*	-1	0.1	-6	83*	0.2
O=C(Cn1cnc2ccccc21)N/N=C/c1ccccn1	3	-1	1	·	29	0.7
CCS(=O)(=O)NCCc1cc2ccc(C)cc2[nH]c1=O	-2	0	1	-7	-13	1.1
SMILES	CYP2C19 inh	MRP-1 activ	CYP2C19 act	MRP reversal	CYP2C9 inhib	CYP2C9 act
COc1cnc(SCc2ccc(Cl)cc2Cl)nc1Cl	9	-4	0.9	·	4	1
Cc1ccc(NC(=O)N/C=C/c2ccco2)cc1	43	-1	0.6	·	33	0.7
Cn1nnnc1SC(C(=O)Nc1cccc(C(F)(F)F)c1)c1ccccc1 (centres undefined)	·	-2	·	·	·	·
COc1ccccc1NC(=S)N(CCc1c(C)[nH]c2ccccc12)Cc1cccs1	58*	-4	0.4	5	36	0.6
CC(C)NS(=O)(=O)c1ccc(OCC(=O)NCC2CCCO2)c(Cl)c1 (centres undefined)	67*	0	0.3	-1	66*	0.3
COc1cccc(NC(=O)Cc2c(C(=O)O)[nH]c3ccccc23)c1	14	-2	0.9	·	14	0.9
Cc1ccc2c(Cl)cc(Cl)c(OCC(=O)Nc3ccc(C)c(S(=O)(=O)N(C)C)c3)c2n1	·	-1	·	·	·	·
O=C1CNC(=O)/C1=C/c1ccc(O)cc1	14	-1	0.9	·	3	1
COC(=O)c1cccc(NS(=O)(=O)c2ccc(OC)c(OC)c2)c1C	19	-2	0.8	7	43	0.6

Screening results from PubChem.
